# Source: PubChem (National Center for Advancing Translational Sciences (NCATS))
# Compounds with a hit are over-represented: about 8.2% of the library has one in this group of screens.
# KB-V1 MDR tox: qHTS assay for MDR1-selective chemotherapeutics: Primary screen using the drug-selected MDR subline cells KB-V1; KB-V1 MDR cells viability, CellTiter-Glo, 72 h; Potency, µM (top dose mostly 46.1 µM), usual class: cytotoxic; 400,000 tested, 3.4% active; AID 1347076, 2019; note: nearly all actives have a fitted effect of over 60% in size
#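 In this primary screen, KB-V1 cells overexpressing P-gp are incubated with library compounds (lowest to highest concentration) for 72 h at 37 degrees C before a luminescent ATP viability read.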
# SW480 rereplic: A quantitative high throughput screen for small molecules that induce DNA re-replication in SW480 colon adenocarcinoma cells; SW480 DNA re-replication, Hoechst DNA content imaging, 48 h; Potency, µM (top dose mostly 46.1 µM), hits mostly activators; 340,000 tested, 1.8% active; note: nearly all actives have a fitted effect of over 55% in size
#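 First, 250 cells per well were seeded. Next, compound or vehicle (23 nL) was pinned in, plates sat 48 hr at 37 C. Finally Hoechst was added for 40 min before fluorescence scanning.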
# ELG1 repair inh: qHTS screen for small molecules that inhibit ELG1-dependent DNA repair in human embryonic kidney (HEK293T) cells expressing luciferase-tagged ELG1; HEK293T ELG1-luciferase reporter, luminescence, 16 h; DNA damage induced by 5-fluorouridine; Potency, µM (top dose mostly 46.1 µM), most hits filed as inhibitors; 330,000 tested, 2.3% active; AID 504467, 2011; note: nearly all actives have a fitted effect of over 55% in size
#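 5-Fluorouridine DNA damage + compound/DMSO, 2,000 cells/well, 16 h, 37 °C/5% CO2. ONE-Glo, 30 min RT, luminescence. Readout = decrease in reporter signal.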
# MCF10A rerep: A quantitative high throughput screen for small molecules that induce DNA re-replication in MCF 10a normal breast cells; Potency, µM (highest dose often 46.1 µM), most hits filed as activators; 350,000 tested, 2.9% active; MCF 10A DNA re-replication, Hoechst nuclear intensity, 48 h; note: nearly all actives have a fitted effect of over 50% in size
# KB-3-1 tox: qHTS assay for MDR1-selective chemotherapeutics: Primary screen using the parental adenocarcinoma cell KB-3-1 | KB-3-1 viability, CellTiter-Glo ATP luminescence, 72 h | Potency, µM (titrated, usually from 46.1 µM), most hits filed as cytotoxic | 400,000 tested, 1.4% active; note: nearly all actives have a fitted effect of over 60% in size
#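 Viability of parental KB-3-1 cells, measured by CellTiter-Glo luminescence, followed a 72 h incubation at 37 °C with pinned compounds in phenol-red-free DMEM containing 10% FBS.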
# Numbers stand for hits; . = inactive; ? = inconclusive; / = no result shown; [ ] = another dose, or the depositor's remark. Calls come from the whole dose curve; as a rule, active = well fitted curve in the direction sought with a large enough effect; inconclusive = small, poorly fitted or top-dose-only effect, or another doubt; inactive = no such curve, though single readings can be large; an effect the other way counts as inactive or inconclusive.
SMILES,KB-V1 MDR tox,SW480 rereplic,ELG1 repair inh,MCF10A rerep,KB-3-1 tox
COc1cc2oc(=O)cc(-c3cccc(-c4cccc(C)c4)c3)c2c(OC)c1OC,.,.,21µM,.,.
COCCNC(=S)N/N=C/c1c2ccccc2cc2ccccc12,.,18.4µM,?,14.6µM,.
COc1ccc(NC(=O)N2CCC(c3nc(-c4cccs4)no3)CC2)cc1,6.5µM,.,.,.,.
CN(C)CCCNc1nc2cc(-c3cnn(Cc4ccccc4)c3)sc2c(=O)n1C,.,/,/,/,.
CCN(c1ccccc1)S(=O)(=O)c1nnc(NC(=O)c2ccccc2OC)s1,.,.,?,.,.
O=C(O)COc1ccc(/C=C/C(=O)c2ccc3ccccc3c2)cc1,.,.,.,18.4µM,?
COc1ccccc1CNS(=O)(=O)CCNCCc1ccccc1,.,.,/,20.6µM,.
CN(CC(=O)Nc1ccccc1Br)C(=O)COc1ccc2ccccc2c1,.,.,.,.,.
O=C(O)COc1ccccc1C(Nc1ccccn1)c1cc(Cl)c2cccnc2c1O (centres undefined),.,.,.,18.4µM,.
COc1cc(CNc2ccc3[nH]c(=O)[nH]c3c2)cc(Cl)c1OCc1ccccc1F,.,/,/,/,.
CCCCn1c(SCc2nc(N)nc(N3CCCCC3)n2)nc2c1c(=O)n(C)c(=O)n2C,8.2µM,?,.,.,.
S=C1SCN(CC2CC2)CN1CC1CC1,.,5.8µM,.,.,.
Cc1ccc(S(=O)(=O)c2c(CO)c(-c3ccccc3)nn2C)cc1,14.6µM,?,?,.,?
COc1cccc(/C=N/N2C(=O)C3C4c5ccccc5C(c5ccccc54)C3C2=O)c1OC (centres undefined),/,/,.,/,/
O=C(CCCCC(=O)NN=Cc1ccc2c(c1)CCC2)NN=Cc1ccc2c(c1)CCC2,.,/,/,/,.
COc1ccc(C2=NN(c3nc(-c4ccccc4)c(CC(=O)O)s3)C(c3ccco3)C2)cc1 (centres undefined),.,?,.,21µM,.
C/C(=N\NC(=O)c1ccc(NS(=O)(=O)c2cccs2)cc1)c1ccc2c(c1)OCO2,.,.,.,.,.
CCN1CCN(c2cc(C)c3cc(NC(=S)N4CCOCC4)ccc3n2)CC1,.,16.4µM,?,?,.
CC(C)(C)Nc1ncnc2sc(-c3ccccc3)cc12,.,?,?,18µM,?
C[C@H](CO)N1C[C@H](C)[C@@H](CN(C)S(=O)(=O)c2ccccc2)Oc2ccc(NC(=O)Nc3ccccc3)cc2C1=O,.,.,21µM,.,.
COc1ccc(OC)c(/C=C/C(=O)N2CCCc3ccccc32)c1,?,.,?,.,.
CC1=C(C(=O)N(C(C)C)C(C)C)CC(CC(=O)NCCN2CCOCC2)C(=O)N1Cc1ccccc1 (centres undefined),.,/,/,/,.
Cc1cc(Cl)n2c(nc3cc(F)c(F)cc32)c1C#N,5.8µM,6.5µM,?,?,7.3µM
COc1cccc(C(=O)Nc2cccc(C(=O)NCC(C)C)c2)c1,18µM,.,.,.,.
CC(C)(C)C(=O)N1CCN(c2ccc([N+](=O)[O-])c(NCc3cccnc3)c2)CC1,?,.,?,.,.
SMILES,KB-V1 MDR tox,SW480 rereplic,ELG1 repair inh,MCF10A rerep,KB-3-1 tox
Cc1ccc(OCc2cc(C(=O)N(C)CCc3nc4ccccc4[nH]3)no2)cc1C,.,?,?,21µM,.
CCCCN(C(=O)c1ccc(N(C)S(=O)(=O)c2ccc(C)cc2)cc1)c1c(N)n(CC(C)C)c(=O)[nH]c1=O,.,.,/,.,.
CCNc1nc(NC(C)C)nc(OCCNS(=O)(=O)c2cc(C)ccc2C)n1,.,.,21µM,.,.
Cc1cc(NC(=O)c2cc(-c3ccccn3)nc3c(Cl)cccc23)no1,/,.,.,?,/
Cc1cc(C)n2ncc(C(=O)NCC(C)C)c2n1,.,/,/,/,.
Cc1cc(C)n(-c2ccc(Cl)c(C(=O)NCc3ccccc3)n2)n1,12µM,.,?,.,.
CCOC(=O)CSc1nc(-c2ccc3c(c2)OCO3)ccc1C#N,?,.,?,16.4µM,.
COc1ccc2c(c1)C=C([C@@H]1C[C@H]3CN(c4ccccc4)C(=O)[C@]34CCCN14)CO2,.,.,?,.,?
COc1ccc(-c2cc3nc(C)c(C)c(N4CCN(C(=O)c5ccoc5)CC4)n3n2)cc1,.,/,/,/,.
Cc1cc(C)cc(OCC(=O)NNC(=O)c2ccccn2)c1,.,.,?,.,?
CCOc1ccc(C(c2c(NC(=O)c3ccco3)sc(C)c2C)N2CCOCC2)cc1 (centres undefined),.,.,.,21µM,?
O=C1CCCc2c1cc(C(=O)NCc1ccco1)c(=O)n2-c1ccc(Cl)cc1,16µM,.,.,.,?
CCOC(=O)C1CC2=C(CCCC2=O)N(Cc2ccccc2)C1=O (centres undefined),.,.[9.22 µM],/,.,.
CCn1c(=O)cc(SCC(=O)NCCc2cc(OC)ccc2OC)c2ccccc21,?,/,/,/,.
O=CC(=O)c1ccc(Br)cc1,?,/,/,/,.
Cc1ccc(S(=O)(=O)NOCc2ccccc2)cc1,.,.,.,.,.
Cc1cccc(CCNC(=O)C2CCCN(c3ncnc4c3nc3n4CCCCC3)C2)c1 (centres undefined),.,.,?,.,.
CC(=O)Oc1c(-c2ccco2)oc2ccccc2c1=O,?,16.4µM,?,?,.
c1ccc(-c2nnc3sc(-c4cc5ccccc5o4)nn23)cc1,.,?,.,18.4µM,.
CC(=O)Nc1ccc(-c2ccnc3c2CC(C(=O)NCc2ccco2)O3)cc1 (centres undefined),.,/,/,/,0.52µM
CCCCCCCCN=C1NC(=O)CS1,13µM,.,.,.,?
CCOc1ccc(OCC(=O)Nc2ccc(S(=O)(=O)Nc3cc(C)nc(C)n3)cc2)cc1,.,.[9.22 µM],.,.,.
Cc1ccc(S(=O)(=O)N2CCN(C(=O)CN3C(=O)c4ccccc4C3=O)CC2)c(C)c1,.,.,.,.,.
NC(=O)C(F)(F)C12OC3C4C5CC(C6C5C3C61)C42 (centres undefined),.,?,.,21µM,.
Cn1sccc1=O,.,1.6µM,.,.,.
SMILES,KB-V1 MDR tox,SW480 rereplic,ELG1 repair inh,MCF10A rerep,KB-3-1 tox
O=C(COc1ccccc1C(=O)Nc1cccc(F)c1)Nc1ccc(Br)cc1,.,/,/,/,?
CSc1ccc(Cn2c(C)c(C(=O)NCc3cccc(C)c3)sc2=O)cc1,9.2µM,/,/,/,.
NC(=O)c1ccc(-n2nnnc2SCC(=O)Nc2ccccc2)cc1,.,.,.,.,.
CCOc1cc(C2C(C(=O)Nc3ccccc3)=C(C)Nc3ncnn32)cc(Br)c1O (centres undefined),?,/,/,/,.
CSc1ccc(-c2nc3cccc(C)n3c2Nc2ccc(Cl)cc2)cc1,?,/,/,/,.
COc1ccccc1NC(=S)N=Nc1c(O)[nH]c2ccc(Br)cc12,?,.,?,?,2.3µM
